Test results as given in PubChem BioAssay (NCI).
The panel holds about 83,000 compounds, 20% with a hit somewhere; the sample as a whole holds those more often.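 Activity criterion: percent growth below 10, measured after cells in 96-well plates were exposed to a single compound concentration for 48 hours.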 Active and inactive are the calls of the source.

Tests used:
Experiment in all cases: NCI-60 one-dose screen, 48 h (100 = growth as untreated, 0 = no growth, -100 = all killed)
Details in all cases: 10 µM unless noted
T-47D breast = tested on: T-47D breast
BT-549 breast = tested on: BT-549 breast
MDA-MB-435 melanoma = tested on: MDA-MB-435 melanoma
SW-620 colon = tested on: SW-620 colon
MCF7 breast = tested on: MCF7 breast
HCT-116 colon = tested on: HCT-116 colon
HCC-2998 colon = tested on: HCC-2998 colon
KM12 colon = tested on: KM12 colon

Measured: growth

O=C(CSc1nc2ccc([N+](=O)[O-])cc2[nH]1)Nc1cccc(C(F)(F)F)c1
active: T-47D breast 6.1%
inactive: BT-549 breast 16.5% | MDA-MB-435 melanoma 13.8% | SW-620 colon 28.2% | MCF7 breast 15.7% | HCT-116 colon 12.8% | HCC-2998 colon 30.7% | KM12 colon 17.1%

O=C(NNc1nccc(Nc2ccc(S(=O)(=O)Nc3ccncc3)cc2)n1)c1ccccc1
inactive: T-47D breast 92.6% | BT-549 breast 89.5% | MDA-MB-435 melanoma 105% | SW-620 colon 106% | MCF7 breast 94% | HCT-116 colon 99.2% | HCC-2998 colon 21.4% | KM12 colon 101%

Nc1ncnc2c1N=C(c1ccc3c(c1)OCO3)CC(c1cccc(Nc3ccnc4cc(Cl)ccc34)c1)N2 (configuration not stated)
active: MCF7 breast 8.54% | HCT-116 colon 6.7%
inactive: T-47D breast 43.3% | BT-549 breast 74.5% | MDA-MB-435 melanoma 51.6% | SW-620 colon 25.4% | HCC-2998 colon 72% | KM12 colon 30.5%

C=CCn1cc(-c2nc3ccccc3s2)c2cc(-c3ccc4c5c(cccc35)C(=O)N(N)C4=O)ccc21
inactive: T-47D breast 78.2% | BT-549 breast 94.4% | MDA-MB-435 melanoma 103% | SW-620 colon 98.5% | MCF7 breast 75.2% | HCT-116 colon 96.6% | HCC-2998 colon 102% | KM12 colon 100%

COCCn1c(-c2csc(-c3cn(C)c4ccc(OC)cc34)n2)cc2cccnc21
inactive: BT-549 breast 43.6% | MDA-MB-435 melanoma 74.5% | SW-620 colon 15.1% | MCF7 breast 47.5% | HCT-116 colon 57.2% | KM12 colon 21.5%
active: T-47D breast 8.7% | HCC-2998 colon -3.8%

Cc1cnc(C(=O)NNc2nc3sc4c(c3c(=O)n2C)C(C)CCC4)cn1 (configuration not stated)
active: T-47D breast -7.99% | MDA-MB-435 melanoma 7.05% | MCF7 breast -12% | HCT-116 colon 3.75% | KM12 colon 6.33%
inactive: BT-549 breast 25.8% | SW-620 colon 10.2% | HCC-2998 colon 29.5%

CCCCCCCCn1ccc2cc(NC(=O)Cn3cc(CN4CCCCC4)nn3)ccc21
active: T-47D breast -14.1% | MDA-MB-435 melanoma -74.6% | SW-620 colon -66.1% | MCF7 breast 9.34% | HCT-116 colon 2.64% | HCC-2998 colon -70.4%
inactive: BT-549 breast 71.6% | KM12 colon 19%

c1ccc(CNc2c3ccccc3nc3ccccc23)cc1
active: HCT-116 colon 8.4%
inactive: T-47D breast 37.7% | BT-549 breast 72.8% | MDA-MB-435 melanoma 42.8% | SW-620 colon 24.5% | MCF7 breast 12% | HCC-2998 colon 38.2% | KM12 colon 30.5%

CC(C)(C)c1cc(-c2nc3ccc(N4CCN(S(C)(=O)=O)CC4)cc3[nH]2)cc(C(C)(C)C)c1O
inactive: T-47D breast 76.6% | BT-549 breast 102% | MDA-MB-435 melanoma 94% | SW-620 colon 97.2% | MCF7 breast 76.4% | HCT-116 colon 81.7% | HCC-2998 colon 103% | KM12 colon 27.6%

Fc1ccc(-c2nn(-c3ccccc3)cc2-c2nc3ccccc3o2)cc1
inactive: T-47D breast 44.6% | BT-549 breast 66.4% | MDA-MB-435 melanoma 27.8% | SW-620 colon 63.1% | MCF7 breast 50.9% | HCT-116 colon 34.8% | HCC-2998 colon 101% | KM12 colon 31.3%

O=C1Nc2ccccc2[C@]12CC(c1ccccc1)=NN2
inactive: T-47D breast 66.6% | BT-549 breast 59.3% | SW-620 colon 23.4% | MCF7 breast 29.5% | HCT-116 colon 26.2% | HCC-2998 colon 65% | KM12 colon 31.9%
active: MDA-MB-435 melanoma -1.7%

CCCCN1C(=O)/C(=c2\sc3n(c2=O)C2C(NN=3)N(CC)C(=O)N2CC)c2ccccc21 (configuration not stated)
active: MDA-MB-435 melanoma -34% | MCF7 breast 5.32% | HCT-116 colon 3.15% | HCC-2998 colon 6.49%
inactive: T-47D breast 20.5% | BT-549 breast 20.6% | SW-620 colon 28.3% | KM12 colon 16.1%

c1cc2[nH]ncc2cc1-c1nc2ccc3[nH]ncc3c2c2c1CCCC2
active: T-47D breast 4.77% | MDA-MB-435 melanoma 2.02% | SW-620 colon 9.28% | HCT-116 colon 0.11%
inactive: BT-549 breast 12% | MCF7 breast 21.7% | HCC-2998 colon 13.8% | KM12 colon 13.2%

Cn1cc(-c2nc(-c3c[nH]c4ccncc34)cs2)c2ccccc21
inactive: T-47D breast 12.4% | BT-549 breast 84.4% | KM12 colon 18.7%
active: MDA-MB-435 melanoma -89.9% | SW-620 colon -47% | MCF7 breast 4.55% | HCT-116 colon -63.4% | HCC-2998 colon -52.3%

O=C(Cn1c(=O)sc2nc3ccccc3nc21)Nc1ncc(Cc2cccc(Cl)c2Cl)s1
inactive: T-47D breast 81.6% | BT-549 breast 100% | MDA-MB-435 melanoma 101% | SW-620 colon 100% | MCF7 breast 91.6% | HCT-116 colon 102% | HCC-2998 colon 101% | KM12 colon 99.9%

O=C1/C(=C/c2ccccc2Br)COc2ccc(O)c(O)c21
active: T-47D breast -7.17% | MDA-MB-435 melanoma 2.78% | SW-620 colon 5.6% | HCT-116 colon -3.23% | KM12 colon -7.57%
inactive: BT-549 breast 14.7% | MCF7 breast 20.9% | HCC-2998 colon 44.2%

Cn1c(-c2ccc(Br)cc2)c(O)c(=O)c2c(F)cccc21
inactive: T-47D breast 57.7% | BT-549 breast 70.6% | MDA-MB-435 melanoma 67.8% | SW-620 colon 51% | MCF7 breast 37.1% | HCT-116 colon 35.1% | HCC-2998 colon 64.5% | KM12 colon 53.3%

CCN(CC)CCNC(=O)c1cn2ncnc(Oc3ccc(NC(=O)Nc4ccc(Cl)c(C(F)(F)F)c4)c(F)c3)c2c1C
inactive: T-47D breast 64.5% | BT-549 breast 30.3%
active: MDA-MB-435 melanoma -78.8% | SW-620 colon -62.1% | MCF7 breast -65% | HCT-116 colon -79.3% | HCC-2998 colon -88.9% | KM12 colon -30.5%

COc1ccc(/C(C)=C(/c2ccc(OCCCN(C)C)cc2)c2ccc(OC(=O)Cc3ccccc3)cc2)cc1
inactive: T-47D breast 38.2% | BT-549 breast 76.5% | MDA-MB-435 melanoma 71.9% | SW-620 colon 91.8% | MCF7 breast 25.4% | HCT-116 colon 57.4% | HCC-2998 colon 86.7% | KM12 colon 73.9%

CCN(C(=O)N1CCN(c2cc3c(cc2F)c(=O)c(C(=O)O)cn3C2CC2)CC1)c1nc(-c2ccc(Cl)cc2)cs1
active: BT-549 breast -8.09% | MCF7 breast 9.42% | HCT-116 colon 9.89%
inactive: T-47D breast 22.3% | MDA-MB-435 melanoma 17.9% | SW-620 colon 18.3% | HCC-2998 colon 25% | KM12 colon 13.1%

COc1cc(NC(C)CCCNC(C)C)c2ncccc2c1OC (configuration not stated)
inactive: T-47D breast 31.6% | BT-549 breast 94.4% | MDA-MB-435 melanoma 108% | SW-620 colon 92.6% | MCF7 breast 93.5% | HCT-116 colon 92% | HCC-2998 colon 91.7% | KM12 colon 106%

CCOC(=O)/C=C1\S/C(=N\Nc2cc(=O)[nH]c3ccc(Cl)cc23)N(c2ccccc2)C1=O
inactive: T-47D breast 66.8% | BT-549 breast 93.7% | MDA-MB-435 melanoma 96.3% | SW-620 colon 77.3% | MCF7 breast 34.3% | HCT-116 colon 38.9% | HCC-2998 colon 105% | KM12 colon 98.5%

CCc1n(Cc2ccc3ccccc3c2)cc[n+]1Cc1ccc2ccccc2c1
inactive: SW-620 colon 16%
active: T-47D breast -10.2% | BT-549 breast -2.05% | MDA-MB-435 melanoma -22.1% | MCF7 breast 2.44% | HCT-116 colon 4.69% | HCC-2998 colon -6.82% | KM12 colon -52.2%

COP(=O)(OC)C(C)(C)CC(=O)CC(C#N)(C#N)C(C#N)C#N
inactive: T-47D breast 106% | BT-549 breast 96.2% | MDA-MB-435 melanoma 104% | SW-620 colon 104% | MCF7 breast 92.1% | HCT-116 colon 92.4% | HCC-2998 colon 92.6% | KM12 colon 104%

C#COc1cccc(Nc2ncnc3ncc(NC(=O)CCl)cc23)c1
active: SW-620 colon -55.1% [6.25 µM] | MCF7 breast -0.408% [6.25 µM] | HCT-116 colon -32.6% [6.25 µM]
inactive: T-47D breast 30.5% [6.25 µM] | BT-549 breast 28.6% [6.25 µM] | MDA-MB-435 melanoma 17.1% [6.25 µM] | HCC-2998 colon 51.5% [6.25 µM] | KM12 colon 15.7% [6.25 µM]

CCN(CC)C(=S)SC(SC(=S)N(CC)CC)C(=O)c1nnn(-c2ccc([N+](=O)[O-])cc2)c1C
inactive: T-47D breast 76.4% | BT-549 breast 109% | MDA-MB-435 melanoma 101% | SW-620 colon 95.5% | MCF7 breast 59.3% | HCT-116 colon 95.7% | HCC-2998 colon 104% | KM12 colon 98%

O=C(NCc1ccccc1)Nc1ccccc1CNc1nc(Nc2ccc(OCCN3CCCC3)cc2)ncc1Cl
inactive: T-47D breast 104% | BT-549 breast 96.3% | MDA-MB-435 melanoma 82.9% | SW-620 colon 77.1% | MCF7 breast 65.9% | HCT-116 colon 95.5% | HCC-2998 colon 96.9% | KM12 colon 94.2%

O=C(Cn1c(=O)sc2ccccc21)NNS(=O)(=O)c1ccccc1[N+](=O)[O-]
inactive: T-47D breast 105% | BT-549 breast 116% | MDA-MB-435 melanoma 98.5% | SW-620 colon 103% | MCF7 breast 96.5% | HCT-116 colon 107% | HCC-2998 colon 107% | KM12 colon 99.9%

COc1cnc2c(c1)C(=O)c1c-2n(CCCNCCO)c(=O)c2ccncc12
active: T-47D breast -4.8% | MDA-MB-435 melanoma 5.96% | SW-620 colon 9.91% | MCF7 breast 0.768% | HCT-116 colon -49.8% | KM12 colon 6.99%
inactive: BT-549 breast 19% | HCC-2998 colon 26.4%
